# Bioassay records (PubChem)
# Hits are enriched below; roughly 3.2% of the tested compounds scored in any of these assays.
# p53ts 32C tox = p53ts cell cytotoxicity, permissive temperature | AID 924 | H1299-p53A138V at 32C, ATP luminescence viability, 24 h | actives 0.93% (n = 130,000) | Potency, µM (titrated, usually from 46.1 µM), for inactives: top-dose activity change, negative = cytotoxicity, usual class: cytotoxic;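 note: potency is the fitted concentration of half-maximal effect; 0% = DMSO and -100% = full killing by reference compound; nearly all actives have a fitted effect of over 55% in size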
#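 H1299-p53 A138V cells (temperature-sensitive p53) exposed 24 h to up to 46 uM compound at 32C, where p53 is wild-type in conformation. Viability read as ATP luminescence and normalised to DMSO and 100 uM tamoxifen. AC50 fitted with the Hill equation.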
# ERK AVP block = blocks ERK signaling stimulated by vasopressin. HEK293-V1b, vasopressin-stimulated pERK AlphaScreen. Potency, µM (doses to about 57.5 µM), for the others: at the highest dose activity, negative = inhibition, actives largely listed as inhibitors. actives 0.99% (n = 72,000); note: potency is the fitted concentration of half-maximal effect; % is set by controls: 0 for no effect and ±100 for the full control effect; nearly all actives have a fitted effect of over 55% in size
#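 qHTS, compounds titrated on V1b-expressing HEK293 cells. Preincubation 30 min at 37C, vasopressin 25 nM for 5 min, lysis 10 min, bead incubation 5 hr at room temperature.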
# YjeE inh = displaces an ADP probe from E. coli YjeE (TsaE). purified YjeE enzyme, qHTS inhibition assay. Potency, µM. actives 0.05% (n = 71,000). AID 605
#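 Purified YjeE (10 uM) with BODIPY Texas Red-labeled ADP probe (2 uM); compounds pin-transferred, 15 min at room temperature. Binding inhibition read as decreased fluorescence polarization; ADP titration as control.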
# DNA Pol III inh = inhibitors of bacterial DNA polymerase III holoenzyme | reconstituted DNA polymerase III holoenzyme replication, biochemical | Potency, µM (doses to about 57.1 µM), for the others: at the top dose activity change, negative = inhibition | actives 0.25% (n = 71,000) | AID 603; note: potency is the fitted concentration of half-maximal effect; % is set by controls: 0 for no effect and ±100 for the full control effect
#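 Reconstituted *E. coli* holoenzyme (0.35 nM Pol III, 1 nM beta, 154 nM SSB, 2 nM primase) was preincubated with compound for 15 min at RT. Synthesis on 1.4 nM ssM13Gori ran 35 min, then was stopped with PicoGreen/EDTA and read as dsDNA fluorescence.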
# Tau filament bind = binders of human tau filaments; P10636; recombinant tau filaments, thioflavin S fluorescence, 15 h; filaments grown with octadecylsulfate alongside compound; Potency, µM (top dose mostly 57.1 µM), for the others: at the top dose activity change, negative = inhibition; actives 2% (n = 71,000); AID 596;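 note: potency is the fitted concentration of half-maximal effect; % is set by controls: 0 for no effect and ±100 for the full control effect; actives lower thioflavin S fluorescence by blocking filaments or displacing dye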
# Target sequence (P10636 whole entry, looked up): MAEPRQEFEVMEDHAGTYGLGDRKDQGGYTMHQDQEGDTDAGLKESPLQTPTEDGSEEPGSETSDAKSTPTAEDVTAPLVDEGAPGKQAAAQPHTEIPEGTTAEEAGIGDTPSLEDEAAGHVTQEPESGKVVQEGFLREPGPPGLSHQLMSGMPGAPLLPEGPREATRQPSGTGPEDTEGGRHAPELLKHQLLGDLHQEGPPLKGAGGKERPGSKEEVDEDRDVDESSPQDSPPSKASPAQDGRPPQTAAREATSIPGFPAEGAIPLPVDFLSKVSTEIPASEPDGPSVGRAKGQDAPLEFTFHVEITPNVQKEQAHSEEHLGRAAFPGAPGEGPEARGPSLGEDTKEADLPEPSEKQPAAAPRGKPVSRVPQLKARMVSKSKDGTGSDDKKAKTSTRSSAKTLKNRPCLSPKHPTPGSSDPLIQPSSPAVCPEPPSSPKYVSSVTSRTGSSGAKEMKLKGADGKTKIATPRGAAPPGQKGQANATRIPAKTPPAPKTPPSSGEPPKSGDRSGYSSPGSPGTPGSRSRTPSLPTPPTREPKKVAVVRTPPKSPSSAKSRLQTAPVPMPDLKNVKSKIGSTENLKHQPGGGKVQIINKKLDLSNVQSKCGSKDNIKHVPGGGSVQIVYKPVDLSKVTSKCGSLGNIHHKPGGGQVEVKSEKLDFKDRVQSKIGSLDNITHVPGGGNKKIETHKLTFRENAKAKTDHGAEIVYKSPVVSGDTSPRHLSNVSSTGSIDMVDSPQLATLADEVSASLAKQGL
#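 His-tagged recombinant human tau (exons 2, 3, 10; 1 uM final) fibrillized with 30 uM sodium octadecylsulfate, 15 h at 37 C, in pH 7.4 HEPES buffer with 10 uM thioflavine S and 5 mM DTT. Reduced ThS fluorescence (450/510 nm) marks activity.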
# p53ts 39C kill = kills p53ts cells at the nonpermissive temperature. H1299-p53A138V viability at 39C, ATP luminescence, 24 h. Potency, µM (titrated, usually from 46.1 µM), without a hit: at the highest dose activity change, negative = cell killing, hits mostly cytotoxic. actives 1.5% (n = 130,000); note: potency is the fitted concentration of half-maximal effect; % is set by controls: 0 for no effect and ±100 for the full control effect; nearly all actives have a fitted effect of over 55% in size
# An asterisk follows results filed as active; i = inactive; ? = inconclusive; · = no result given; [ ] = dose if it differs, or a comment. Calls come from the whole dose curve; as a rule, active = well fitted curve in the direction sought with a large enough effect; inconclusive = small, poorly fitted or top-dose-only effect, or another doubt; inactive = no such curve, though single readings can be large; an effect the other way counts as inactive or inconclusive.
SMILES,p53ts 32C tox,ERK AVP block,YjeE inh,DNA Pol III inh,Tau filament bind,p53ts 39C kill
COc1ccc(NC(=O)Nc2ccc3c(c2)N(C)C(=O)CS3)cc1OC,-4%,25µM*,i,-5%,20µM*,-4%
COc1ccc(CCC(=O)Nc2ccc(-c3noc(-c4ccc(OC)c(OC)c4)n3)cc2)cc1,-13%,10%,i,-4%,18%,-3%
CCc1ccc(S(=O)(=O)c2c(C(=O)c3ccc(C)c(C)c3)cnc3ccccc23)cc1,-2%,·,·,·,·,3%
Nc1ccc(-c2nc3ccccc3[nH]2)cc1,10µM*,·,i,-8%,-23%,?
CCOc1ccccc1NC(=O)CCc1c(C)nc2cc(-c3ccccc3)nn2c1C,-6%,·,·,·,·,-17%
O=C(NCc1cccnc1)C1CCN(Cc2cc3ccccc3n2Cc2cccc(Cl)c2)CC1,21%,·,·,·,·,13µM*
CCOC(=O)CC(NS(=O)(=O)c1ccc2[nH]c3c(c2c1)CCCC3)c1ccccc1Cl (stereo not given),32%,·,·,·,·,13µM*
Cc1c(CC(=O)N2CCCCC2)c(=O)oc2cc3occ(C(C)(C)C)c3cc12,10%,·,·,·,·,-7%
COc1ccccc1N1CCN(c2ccc(-c3ccccc3)nn2)CC1,3.2µM*,-2%,i,-8%,?,2µM*
Cc1ccc(CN2CCc3nc(SCC(=O)Nc4cccc(C)c4C)[nH]c(=O)c3C2)cc1,3%,·,·,·,·,22%
COc1ccccc1CNC(=O)C1(c2cccs2)CCOCC1,0%,·,·,·,·,-10%
CCOc1ccc2c(ccc(/C=C\c3cc(C)c4cccnc4c3O)[n+]2C)c1,-17%[9.22 µM],-5%[11.5 µM],i,3.2µM*,0.63µM*,-28%[9.22 µM]
COC(=O)c1ccc2c(=O)n(CCCCCC(=O)N3CCN(c4cc(C)ccc4C)CC3)c(=O)[nH]c2c1,16µM*,·,·,·,·,6.3µM*
CCOc1ccc(NC(=O)NC(C)c2c(-n3cccc3)sc(C)c2C)cc1 (stereo not given),0%,·,·,·,·,-23%
Cc1cc(=O)n(CC(=O)N2CCN(c3ccccc3F)CC2)c2c1c(C)nn2C,-13%,·,·,·,·,-17%
CCn1cnc2cc(NCc3nc4ccccc4n3C)ccc21,16µM*,-30%,i,-2%,7%,?
O=C(COC(=O)CCCc1c[nH]c2ccccc12)Nc1ccc2c(c1)OCO2,-4%,40µM*,i,-2%,-14%,-17%
Cn1cc(C2NC(=O)c3c(sc4c3CCCC4)N2)c2ccccc21 (stereo not given),0%,-1%,i,1%,3.2µM*,-10%
Cc1cccc(NC(=O)c2cc(-c3ccc4c(c3)OCCO4)on2)c1,1µM*,·,·,·,·,1µM*
CCCc1ccc(S(=O)(=O)N2CCC(c3nnnn3-c3ccc(OC)cc3)CC2)cc1,0%,·,·,·,·,-19%
COc1ccc(-c2cn3c(n2)sc2cc(C(=O)Nc4ccc(C)cc4C)ccc23)cc1,3%,·,·,·,·,-5%
C=CCNc1nc(-c2c(C)nc3sccn23)cs1,-11%,?,i,1%,4%,-2%
O=C(CCCc1ccccc1)c1ccc2c(c1)OCCO2,7.9µM*,·,·,·,·,11µM*
CN(C)c1ccc(-c2nc(NCCc3cnc[nH]3)c3ccccc3n2)cc1,5µM*,-20%,i,-30%,i,5µM*
Cn1nc(C(=O)NCc2cccc(Cl)c2)c2c1-c1ccccc1SC2,-7%,·,·,·,·,13%
SMILES,p53ts 32C tox,ERK AVP block,YjeE inh,DNA Pol III inh,Tau filament bind,p53ts 39C kill
COc1ccccc1-c1ccc2ncnc(N3CCOCC3)c2c1,?,10µM*,i,-11%,11%,?
COc1ccc2c(c1)OC/C(=C/c1ccc(OC)c(OC)c1)C2=O,-5%,16µM*,·,·,·,?
c1ccc2c(N3CCOCC3)nc(-c3ccncc3)nc2c1,-18%,·,·,·,·,-2%
Cc1cc(NC(=O)c2cnn3c(C(F)(F)F)cc(-c4ccccc4)nc23)no1,2%,?,i,0%,3.2µM*,8%
C=CC(=O)CC,8%[1.84 µM],-14%,i,5%,3%,-8%
O=C(Nc1ccc2oc(-c3ccccc3F)nc2c1)c1ccc2c(c1)OCCO2,13µM*,10µM*,i,0%,482%,-29%
Cc1cc(=O)n2[nH]c(NCc3ccc(F)cc3)nc2n1,-4%,·,·,·,·,-3%
Cc1cccc(C(=O)N2c3ncnn3C3(CCCCC3)[C@@H]3CCCC[C@@H]32)c1,-4%,·,·,·,·,13µM*
COc1ccc(OCc2ccc(C(=O)N3CCOCC3)cc2)cc1,-19%,·,·,·,·,9%
N#Cc1c(/N=C/c2cccs2)sc2c1CCCCC2,7.9µM*,16µM*,i,7%,13µM*,10µM*
O=c1c2c3nc4ccccc4nc3n(/N=C/c3ccco3)c2ncn1CCC1=CCCCC1,?,?,i,1%,7.9µM*,-4%
Cc1ccc(-n2c(C)cc(C3N=C(N)Nc4nc5ccccc5n43)c2C)c(C)c1 (stereo not given),?,-19%,i,1%,176%,20µM*
O=C(Cc1cccs1)Nc1nc2c(s1)CCCC2,?,-16%,i,-5%,-16%,?
O=C(Nc1ccc(-c2nc3ccccc3o2)cc1)c1cc(-n2cnnc2)ccc1Cl,-8%,·,·,·,·,-4%
CCN1CCN(Cc2ccc(NC(=O)Nc3ccccc3OC)cc2)CC1,7.9µM*,20%,i,-6%,1%,10µM*
COc1ccc(/C=C/C(=O)Nc2cc(C(F)(F)F)ccc2Cl)cc1OC,·,·,·,·,·,3%
Cc1ccc2c(c1C)NC(C(=O)O)C1CC=CC21 (stereo not given),11%,-28%,i,25µM*,3.2µM*,1%
CCCCc1ccc(-c2ccc(C)cc2O)nc1,13µM*,42%,i,-8%,-4%,?
CCCN(CCC)S(=O)(=O)c1ccc(C(=O)Nc2nnc(CSC)o2)cc1,-26%,17%,i,-2%,6%,?
Cc1cc(Nc2cccc(C(F)(F)F)c2)nc2ccc(NC(=O)c3ccc(N(C)C)cc3)cc12,24%,·,·,·,·,-4%
CCOc1ccc(CCNC(=O)c2ccc(Cn3c(=O)c4cccn4c4cccnc43)cc2)cc1,-14%,·,·,·,·,?
Cc1ccc(OCc2nnc(SCC(=O)Nc3ccccc3C(C)C)o2)cc1,18%,·,·,·,·,33%
COc1cc2[nH]c(=O)n(CCC(=O)NC3CCCC3)c(=O)c2cc1OC,14%,25%,i,3%,4%,9%
Cc1noc(C)c1COC(=O)CCN1c2ccccc2Sc2ccccc21,0%,11%,i,0%,20µM*,-14%
